Common to all, as to assay: DAPPL (digital affinity profiling via proximity ligation, sequencing); 10 mM Tris-HCl pH 7.5, 50 mM NaCl, 1 mM DTT, 4% glycerol, room temperature, 30 min; GST-TFs on glutathione beads, 16-mer random dsDNA library, 0.1% formaldehyde crosslink after washing; high values mean tight binding
Common to all, as to conditions: protein: recombinant; tags: N-terminal GST; dsDNA, one strand shown

For one test, the target named is T1, FLI1 (Homo sapiens, UniProt Q01543 1-452).
T1 sequence: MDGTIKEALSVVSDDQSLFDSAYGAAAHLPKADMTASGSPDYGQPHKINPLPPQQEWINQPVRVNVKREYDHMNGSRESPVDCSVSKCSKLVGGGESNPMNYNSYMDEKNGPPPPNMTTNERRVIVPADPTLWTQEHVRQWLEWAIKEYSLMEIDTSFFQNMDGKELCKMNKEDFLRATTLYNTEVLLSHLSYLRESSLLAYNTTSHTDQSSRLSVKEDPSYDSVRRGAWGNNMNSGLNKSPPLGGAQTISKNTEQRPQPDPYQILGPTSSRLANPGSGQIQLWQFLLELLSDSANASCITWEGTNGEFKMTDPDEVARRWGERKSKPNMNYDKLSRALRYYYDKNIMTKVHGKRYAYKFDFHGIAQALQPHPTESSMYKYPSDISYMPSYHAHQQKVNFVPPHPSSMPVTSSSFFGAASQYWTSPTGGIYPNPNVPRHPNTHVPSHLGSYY
In short, it runs like this:
(§1)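 Binding signal is given per hexamer as its read frequency for a factor divided by its frequency in the tag-only sample. GST-fused human transcription factors were expressed in yeast, captured on glutathione beads, barcoded with DNA and pooled with that sample, then incubated with 200 nmole of a 16-mer random double-stranded DNA library in Tris/NaCl/DTT/glycerol buffer for 30 min at room temperature. The pools were then washed, crosslinked, proximity-ligated, amplified by PCR and sequenced on an Illumina NextSeq500.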

For the next test, the target named is T2, ELK1 (Homo sapiens, UniProt P19419 1-428).
T2 sequence: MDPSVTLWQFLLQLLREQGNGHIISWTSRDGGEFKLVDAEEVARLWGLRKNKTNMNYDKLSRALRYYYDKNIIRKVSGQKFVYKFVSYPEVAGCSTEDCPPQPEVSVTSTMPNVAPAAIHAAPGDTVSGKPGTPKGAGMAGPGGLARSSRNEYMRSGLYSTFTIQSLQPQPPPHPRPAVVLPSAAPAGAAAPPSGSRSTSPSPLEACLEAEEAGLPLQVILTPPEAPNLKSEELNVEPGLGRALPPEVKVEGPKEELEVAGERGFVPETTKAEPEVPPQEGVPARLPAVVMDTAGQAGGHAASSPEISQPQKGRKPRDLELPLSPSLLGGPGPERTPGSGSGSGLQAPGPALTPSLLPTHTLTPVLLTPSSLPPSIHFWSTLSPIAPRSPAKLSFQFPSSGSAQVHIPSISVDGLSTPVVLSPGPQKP
In short, it runs like this:
as §1

In the next test the target is T3, GABPA (Homo sapiens, UniProt Q06546 1-454).
T3 sequence: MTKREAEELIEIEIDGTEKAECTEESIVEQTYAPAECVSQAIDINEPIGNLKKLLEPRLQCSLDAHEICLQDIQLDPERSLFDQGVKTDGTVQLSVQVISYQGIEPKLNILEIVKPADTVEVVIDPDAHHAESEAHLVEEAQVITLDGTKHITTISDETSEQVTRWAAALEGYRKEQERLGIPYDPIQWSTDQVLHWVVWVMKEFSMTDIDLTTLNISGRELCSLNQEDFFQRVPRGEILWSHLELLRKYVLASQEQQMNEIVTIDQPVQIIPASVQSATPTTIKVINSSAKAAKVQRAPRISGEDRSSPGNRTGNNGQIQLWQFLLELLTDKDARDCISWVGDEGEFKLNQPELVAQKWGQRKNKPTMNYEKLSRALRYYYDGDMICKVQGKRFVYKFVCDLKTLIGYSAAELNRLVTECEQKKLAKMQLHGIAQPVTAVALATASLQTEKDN
In short, it runs like this:
as §1

The target in another test is T4, ERG (Homo sapiens, UniProt P11308 1-479).
T4 sequence: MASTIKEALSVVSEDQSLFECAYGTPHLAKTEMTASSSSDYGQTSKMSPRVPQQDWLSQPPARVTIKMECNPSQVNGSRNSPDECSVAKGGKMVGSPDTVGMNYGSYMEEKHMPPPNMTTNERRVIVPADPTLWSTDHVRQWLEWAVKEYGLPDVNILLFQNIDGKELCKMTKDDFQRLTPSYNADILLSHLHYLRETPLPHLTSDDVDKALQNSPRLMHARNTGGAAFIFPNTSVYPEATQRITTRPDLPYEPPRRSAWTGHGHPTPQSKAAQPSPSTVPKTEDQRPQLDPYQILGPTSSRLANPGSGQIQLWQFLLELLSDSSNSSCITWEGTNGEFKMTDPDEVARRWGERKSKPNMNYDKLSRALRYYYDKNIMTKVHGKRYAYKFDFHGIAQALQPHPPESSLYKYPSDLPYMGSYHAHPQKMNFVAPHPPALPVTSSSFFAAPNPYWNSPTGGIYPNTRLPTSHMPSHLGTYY
The procedure, abridged:
as §1

A further test has as its target ELF1 (Homo sapiens, UniProt P32519 1-619). The procedure, abridged:
as §1

For the next test, the target named is T5, EHF (Homo sapiens, UniProt Q9NZC4 1-300).
T5 sequence: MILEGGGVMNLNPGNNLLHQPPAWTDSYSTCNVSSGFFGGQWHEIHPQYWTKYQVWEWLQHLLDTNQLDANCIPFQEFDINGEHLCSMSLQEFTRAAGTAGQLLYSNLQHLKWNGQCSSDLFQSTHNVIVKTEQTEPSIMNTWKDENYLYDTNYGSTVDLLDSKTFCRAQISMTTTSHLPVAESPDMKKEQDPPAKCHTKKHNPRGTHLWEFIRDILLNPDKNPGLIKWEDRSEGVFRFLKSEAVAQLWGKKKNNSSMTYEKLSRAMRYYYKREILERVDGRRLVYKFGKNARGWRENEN
The procedure, abridged: as §1

A further test addresses SPI1 (Homo sapiens, UniProt P17947 1-270). The procedure, abridged: as §1
For the next test, the target named is SPIB (Homo sapiens, UniProt Q01892 1-262). The procedure, abridged:
as §1

Another test addresses T6, ELK3 (Homo sapiens, UniProt P41970 1-407).
T6 sequence: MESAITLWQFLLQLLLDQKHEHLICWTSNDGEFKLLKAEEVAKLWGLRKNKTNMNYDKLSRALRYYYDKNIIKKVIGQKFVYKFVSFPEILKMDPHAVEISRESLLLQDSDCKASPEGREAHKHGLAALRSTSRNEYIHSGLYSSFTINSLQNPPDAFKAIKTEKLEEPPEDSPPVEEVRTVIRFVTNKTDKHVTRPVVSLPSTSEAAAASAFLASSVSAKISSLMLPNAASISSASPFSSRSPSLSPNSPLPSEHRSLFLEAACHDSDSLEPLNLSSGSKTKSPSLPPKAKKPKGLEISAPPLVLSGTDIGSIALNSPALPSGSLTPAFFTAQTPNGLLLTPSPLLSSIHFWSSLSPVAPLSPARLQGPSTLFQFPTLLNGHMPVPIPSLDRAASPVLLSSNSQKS
The procedure, abridged: as §1

Sequence of SPIB (Q01892 whole entry): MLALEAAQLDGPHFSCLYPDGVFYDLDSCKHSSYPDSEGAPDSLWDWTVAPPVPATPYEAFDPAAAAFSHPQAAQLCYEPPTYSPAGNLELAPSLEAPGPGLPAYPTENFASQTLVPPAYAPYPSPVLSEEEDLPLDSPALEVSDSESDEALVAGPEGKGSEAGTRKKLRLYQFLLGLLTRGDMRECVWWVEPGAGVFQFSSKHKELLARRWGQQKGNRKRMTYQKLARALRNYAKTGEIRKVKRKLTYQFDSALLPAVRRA
Sequence of ELF1 (P32519 whole entry): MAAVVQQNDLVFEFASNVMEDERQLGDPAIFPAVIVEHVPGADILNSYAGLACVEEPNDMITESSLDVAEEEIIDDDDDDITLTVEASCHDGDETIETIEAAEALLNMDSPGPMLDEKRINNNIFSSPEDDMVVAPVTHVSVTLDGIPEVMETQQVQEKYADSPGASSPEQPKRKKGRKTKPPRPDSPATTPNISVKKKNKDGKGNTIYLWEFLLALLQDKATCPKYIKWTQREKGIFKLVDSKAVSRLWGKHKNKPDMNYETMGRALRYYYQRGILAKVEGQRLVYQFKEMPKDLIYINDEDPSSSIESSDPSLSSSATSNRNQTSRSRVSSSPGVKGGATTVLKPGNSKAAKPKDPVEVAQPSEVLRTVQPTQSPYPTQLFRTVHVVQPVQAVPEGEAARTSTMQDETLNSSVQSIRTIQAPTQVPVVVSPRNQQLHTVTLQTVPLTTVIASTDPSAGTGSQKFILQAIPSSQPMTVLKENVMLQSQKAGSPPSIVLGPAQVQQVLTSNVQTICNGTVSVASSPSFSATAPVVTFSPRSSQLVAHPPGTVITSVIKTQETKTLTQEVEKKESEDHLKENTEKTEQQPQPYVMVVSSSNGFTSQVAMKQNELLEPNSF

TCCGAC: the binding signal in the test with FLI1 is 1.42 fold enrichment (6-mer frequency, TF over GST control); with ELK1, 1.47 fold enrichment (6-mer frequency, TF over GST control); in the test with GABPA, 1.32 fold enrichment (6-mer frequency, TF over GST control); with ERG, 1.46 fold enrichment (6-mer frequency, TF over GST control); in the test with ELF1, 1.42 fold enrichment (6-mer frequency, TF over GST control); with EHF it was 1.46 fold enrichment (6-mer frequency, TF over GST control). The binding signal is 1.37 fold enrichment (6-mer frequency, TF over GST control) in the test with SPI1; 1.46 fold enrichment (6-mer frequency, TF over GST control) with SPIB; 1.56 fold enrichment (6-mer frequency, TF over GST control) in the test with ELK3.

As to TAAACG, the binding signal in the test with FLI1 is 1.17 fold enrichment (6-mer frequency, TF over GST control); with ELK1, 1.09 fold enrichment (6-mer frequency, TF over GST control); in the test with GABPA it was 1.15 fold enrichment (6-mer frequency, TF over GST control); in the test with ERG, 1.09 fold enrichment (6-mer frequency, TF over GST control); in the test with ELF1, 1.11 fold enrichment (6-mer frequency, TF over GST control); in the test with EHF, 1.17 fold enrichment (6-mer frequency, TF over GST control). The binding signal with SPI1 was 1.13 fold enrichment (6-mer frequency, TF over GST control); with SPIB, 1.19 fold enrichment (6-mer frequency, TF over GST control); in the test with ELK3, 1.13 fold enrichment (6-mer frequency, TF over GST control).

As to CTCTCT, the binding signal is 1.77 fold enrichment (6-mer frequency, TF over GST control) with FLI1; 1.78 fold enrichment (6-mer frequency, TF over GST control) with ELK1; 1.56 fold enrichment (6-mer frequency, TF over GST control) with GABPA; 1.62 fold enrichment (6-mer frequency, TF over GST control) in the test with ERG; 1.76 fold enrichment (6-mer frequency, TF over GST control) in the test with ELF1; 1.66 fold enrichment (6-mer frequency, TF over GST control) in the test with EHF. Moreover, the binding signal with SPI1 was 1.53 fold enrichment (6-mer frequency, TF over GST control); with SPIB it was 1.56 fold enrichment (6-mer frequency, TF over GST control); with ELK3, 1.49 fold enrichment (6-mer frequency, TF over GST control).

Take TATTCC: the binding signal was 1.65 fold enrichment (6-mer frequency, TF over GST control) with FLI1; 1.68 fold enrichment (6-mer frequency, TF over GST control) with ELK1; 1.6 fold enrichment (6-mer frequency, TF over GST control) with GABPA; 1.52 fold enrichment (6-mer frequency, TF over GST control) with ERG; 1.59 fold enrichment (6-mer frequency, TF over GST control) with ELF1; 1.58 fold enrichment (6-mer frequency, TF over GST control) with EHF. In addition, the binding signal in the test with SPI1 is 1.48 fold enrichment (6-mer frequency, TF over GST control); with SPIB, 1.49 fold enrichment (6-mer frequency, TF over GST control); with ELK3, 1.56 fold enrichment (6-mer frequency, TF over GST control).

Regarding AAGTAA, the binding signal was 1.17 fold enrichment (6-mer frequency, TF over GST control) with FLI1; 1.25 fold enrichment (6-mer frequency, TF over GST control) with ELK1; 1.3 fold enrichment (6-mer frequency, TF over GST control) with GABPA; 1.25 fold enrichment (6-mer frequency, TF over GST control) with ERG; 1.27 fold enrichment (6-mer frequency, TF over GST control) with ELF1; 1.3 fold enrichment (6-mer frequency, TF over GST control) with EHF. Further, the binding signal was 1.34 fold enrichment (6-mer frequency, TF over GST control) with SPI1; 1.22 fold enrichment (6-mer frequency, TF over GST control) with SPIB; 1.27 fold enrichment (6-mer frequency, TF over GST control) with ELK3.

As for CTTGCG, the binding signal with FLI1 is 1.44 fold enrichment (6-mer frequency, TF over GST control); in the test with ELK1, 1.42 fold enrichment (6-mer frequency, TF over GST control); with GABPA it was 1.32 fold enrichment (6-mer frequency, TF over GST control); with ERG, 1.35 fold enrichment (6-mer frequency, TF over GST control); in the test with ELF1 it was 1.39 fold enrichment (6-mer frequency, TF over GST control); in the test with EHF, 1.41 fold enrichment (6-mer frequency, TF over GST control). Also, the binding signal is 1.34 fold enrichment (6-mer frequency, TF over GST control) with SPI1; 1.4 fold enrichment (6-mer frequency, TF over GST control) with SPIB; 1.44 fold enrichment (6-mer frequency, TF over GST control) with ELK3.

TTTTCA: the binding signal with FLI1 is 1.12 fold enrichment (6-mer frequency, TF over GST control); with ELK1 it was 1.19 fold enrichment (6-mer frequency, TF over GST control); with GABPA, 1.3 fold enrichment (6-mer frequency, TF over GST control); in the test with ERG, 1.17 fold enrichment (6-mer frequency, TF over GST control); with ELF1, 1.18 fold enrichment (6-mer frequency, TF over GST control); with EHF, 1.22 fold enrichment (6-mer frequency, TF over GST control). Further, the binding signal was 1.29 fold enrichment (6-mer frequency, TF over GST control) with SPI1; 1.27 fold enrichment (6-mer frequency, TF over GST control) with SPIB; 1.09 fold enrichment (6-mer frequency, TF over GST control) with ELK3.
